In PubChem BioAssay (EPA / NIEHS):
The source made the active and inactive calls. How the source made its calls: active means hit-call score of the fitted dose curve at least 0.9, where 1 is the maximum; inactive means score below 0.9.

Columns and labels:
[1] = ATG_NFI_CIS: Attagene CIS-FACTORIAL HepG2 Assay for human Nuclear Factor I (NFI) (AID 2282989); conditions: HepG2 cis-regulatory reporter, NFI response element transcription; actives raise or lower the signal
Method in brief: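 Reporter transcription driven by endogenous transcription factors in HepG2 cells; 24 h treatment. Quantitation by labelled RT-PCR fragments on capillary electrophoresis, gain- or loss-of-signal relative to DMSO.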

[2] = biological target: Myc proto-oncogene protein (Homo sapiens) (UniProt P01106); assay: ATG_Myc_CIS: Attagene CIS-FACTORIAL HepG2 Assay for human Myelocytomatosis (Myc) Proto-Oncogene Transcription Factor (AID 2282990); conditions: HepG2, Attagene cis-reporter transcription factor activity; actives raise or lower the signal
Myc proto-oncogene protein (Homo sapiens), sequence (P01106 whole entry, looked up): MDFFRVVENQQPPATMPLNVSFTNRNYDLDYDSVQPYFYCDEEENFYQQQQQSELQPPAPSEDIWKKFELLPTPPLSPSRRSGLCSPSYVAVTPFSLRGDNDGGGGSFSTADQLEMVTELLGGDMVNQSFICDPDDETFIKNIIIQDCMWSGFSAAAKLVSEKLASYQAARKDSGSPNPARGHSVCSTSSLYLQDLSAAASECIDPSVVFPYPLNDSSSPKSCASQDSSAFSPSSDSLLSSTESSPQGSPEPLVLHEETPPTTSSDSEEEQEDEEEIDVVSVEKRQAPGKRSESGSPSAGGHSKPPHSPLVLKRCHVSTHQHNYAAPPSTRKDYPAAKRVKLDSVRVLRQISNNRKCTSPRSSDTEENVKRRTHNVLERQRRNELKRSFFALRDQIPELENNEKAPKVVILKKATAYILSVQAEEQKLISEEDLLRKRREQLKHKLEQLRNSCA
Method in brief: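 DMSO-normalised, bidirectionally fitted reporter mRNA signal. HepG2 cells transfected with cis reporter constructs, treated 24 h; transcripts detected by RT-PCR, 6-FAM primer extension and CE.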

[3] = ATG_NF_kB_CIS: Attagene CIS-FACTORIAL HepG2 Assay for human Nuclear Factor Kappa B (NF-kB) (AID 2282991); conditions: HepG2 Attagene cis-factorial NF-kB reporter mRNA; actives raise or lower the signal
Method in brief: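 Fluorescence of labelled RT-PCR products separated by capillary electrophoresis gives reporter mRNA levels from transfected HepG2 cells exposed 24 h; values are fitted in both directions relative to DMSO.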

[4] = ATG_NRF2_ARE_CIS: Attagene CIS-FACTORIAL HepG2 Assay for human Nuclear Factor Erythroid 2 Related Factor 2 (NFR2) response to Antioxidant Response Elements (ARE) (AID 2282992); conditions: HepG2 Attagene ARE/NRF2 reporter, transcription factor activity; actives raise or lower the signal
Method in brief: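 HepG2 cells transiently transfected with multiplexed cis-regulated reporter transcription units measure endogenous transcription factor activity. Reporter mRNA at 24 h is quantified by RT-PCR, fluorescent labelling and capillary electrophoresis, with bidirectional fitting relative to DMSO.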

[5] = biological target: Cellular tumor antigen p53 (Homo sapiens) (UniProt P04637); assay: ATG_p53_CIS: Attagene CIS-FACTORIAL HepG2 Assay for human p53 Transcription Factor (AID 2282994); conditions: HepG2 p53 cis-element reporter, Attagene mRNA; actives raise or lower the signal
Cellular tumor antigen p53 (Homo sapiens), sequence (P04637 whole entry, looked up): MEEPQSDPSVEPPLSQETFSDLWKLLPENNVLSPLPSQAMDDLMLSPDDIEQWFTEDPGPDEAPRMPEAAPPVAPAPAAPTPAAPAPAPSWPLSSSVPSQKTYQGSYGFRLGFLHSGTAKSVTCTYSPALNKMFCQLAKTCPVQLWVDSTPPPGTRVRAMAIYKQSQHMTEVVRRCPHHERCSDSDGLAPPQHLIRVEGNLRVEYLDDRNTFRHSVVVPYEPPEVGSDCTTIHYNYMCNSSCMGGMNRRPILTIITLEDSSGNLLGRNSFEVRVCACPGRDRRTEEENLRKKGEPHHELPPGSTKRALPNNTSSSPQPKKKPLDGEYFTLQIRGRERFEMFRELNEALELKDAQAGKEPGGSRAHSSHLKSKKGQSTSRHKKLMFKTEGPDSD
Method in brief: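 HepG2 cells transiently transfected with multiplexed cis-regulated reporter transcription units read endogenous TF activity. After 24 h compound exposure, reporter mRNA was quantified by RT-PCR, fluorescent labelling, HpaI digestion and capillary electrophoresis; bidirectional fits versus DMSO baseline.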

[6] = BSK_3C_TissueFactor: BioMAP Diversity Plus: 3C Assay for Tissue Factor Biomarker Activity (AID 2282997); conditions: BioMAP 3C HUVEC, tissue factor biomarker readout; actives raise or lower the signal
Method in brief: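 ELISA read-out of Tissue Factor levels on human umbilical vein endothelium collected 24 h after chemical dosing. Gain or loss of signal was fitted relative to DMSO.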

[7] = BSK_3C_uPAR: BioMAP Diversity Plus: 3C Assay for Urokinase-type plasminogen activator receptor (uPAR) Biomarker Activity (AID 2282998); conditions: BioMAP 3C HUVEC, uPAR biomarker ELISA; actives raise or lower the signal
Method in brief: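 Readout: ELISA for surface uPAR. System: human umbilical vein endothelial primary cells, 24 h after chemical exposure. Analysis: bidirectional fit, DMSO baseline.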

[8] = BSK_3C_VCAM1: BioMAP Diversity Plus: 3C Assay for Vascular cell adhesion molecule 1 (VCAM1) Biomarker Activity (AID 2282999); conditions: BioMAP 3C HUVEC, VCAM1 ELISA, cytokine-stimulated; actives raise or lower the signal
Method in brief: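 Human umbilical vein endothelial cells were dosed with compound for 24 h, after which cell-surface VCAM-1 was quantified by ELISA. Bidirectional curve fitting used DMSO as negative control and activity baseline.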

[9] = BSK_4H_Eotaxin3: BioMAP Diversity Plus: 4H Assay for Eotaxin 3 Biomarker Activity (AID 2283000); conditions: primary human endothelial cells (HUVEC); actives raise or lower the signal
Method in brief: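 Chemicals were added to human umbilical vein endothelium cultures, and Eotaxin-3 was quantified by ELISA at 24 h. Values were derived by bidirectional fitting with DMSO serving as negative control and activity baseline.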

[10] = ATG_Oct_MLP_CIS: Attagene CIS-FACTORIAL HepG2 Assay for human Octamer-Binding Transcription Factor (Oct) (AID 2282993); conditions: HepG2 Attagene cis-factorial Oct reporter, mRNA; actives raise or lower the signal
Method in brief: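 Transfected HepG2 cells, 24 h treatment. Reporter mRNA quantified by RT-PCR–capillary electrophoresis; bidirectional fitting against DMSO.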

Measured: AC50

CO[C@@H]1[C@H](OC(=O)NC(=O)CCl)CC[C@]2(CO2)[C@H]1[C@@]1(C)O[C@@H]1CC=C(C)C
active: [4] 4.98 µM | [6] 3.62 µM | [8] 6.87 µM | [9] 4.41 µM
not listed: [10]
inactive: all other assays above

OCCCl
not listed: [3]
inactive: all other assays above

N#CC(Br)(Br)C(N)=O
active: [3] 157 µM | [4] 100 µM
not listed: [10]
inactive: all other assays above

OCCCBr
not listed: [10]
inactive: all other assays above

[Cl-].[Cl-].[Hg+2]
inactive: [1] | [2] | [10]
active: [4] 5.59 µM | [5] 55.4 µM | [6] 34.8 µM | [7] 34.1 µM | [8] 20 µM | [9] 30.9 µM

CCCCCCCCOC(=O)c1ccc(C(=O)OCCCCCCCC)c(C(=O)OCCCCCCCC)c1
not listed: [2]
inactive: all other assays above

ClC1=C(Cl)C2(Cl)C3C(Cl)C=CC3C1(Cl)C2(Cl)Cl (configuration not stated)
inactive: [4]
active: [1] 186 µM | [3] 100 µM | [10] 149 µM | [5] 100 µM | [6] 26.9 µM | [7] 29.3 µM | [8] 30.8 µM | [9] 29.9 µM

CCOC(=O)[C@]1(c2ccccc2)Oc2ccccc2[C@@H]1N
active: [1] 46.4 µM | [3] 33 µM | [4] 34.7 µM | [10] 28.8 µM | [6] 20 µM | [7] 20 µM | [9] 29.6 µM
inactive: [8]

CCOc1cccc(C2(N3CCN(c4ccccc4)CC3)CCC(C)CC2)c1 (configuration not stated)
not listed: [3]
inactive: all other assays above

CS(=O)(=O)NC(=O)c1cc(Oc2ccc(C(F)(F)F)cc2Cl)ccc1[N+](=O)[O-]
active: [7] 28.6 µM
not listed: [3]
inactive: all other assays above

c1ccc(NNc2ccccc2)cc1
active: [4] 27.8 µM
not listed: [2] | [9]
inactive: all other assays above

O=Cc1ccco1
not listed: [2] | [9]
inactive: all other assays above

O=C(N[C@H](c1ccccc1)[C@@H]1CN2CCC1CC2)c1c(Cl)ccc(C(F)(F)F)c1Cl
active: [4] 3.02 µM | [7] 17.7 µM
not listed: [2] | [9]
inactive: all other assays above

CNC(=O)Oc1cccc2c1OC(C)(C)C2
not listed: [3] | [10]
inactive: all other assays above

Cc1cccc(N)c1N
active: [4] 21.6 µM | [10] 167 µM | [8] 16 µM
not listed: [2] | [9]
inactive: all other assays above

OCCOCCO
not listed: [3] | [5]
inactive: all other assays above

CCCCCCCCCCCCCN1CC(C)OC(C)C1 (configuration not stated)
active: [4] 47 µM
not listed: [3] | [9] | [10]
inactive: all other assays above

CC(C)(C)OOC(C)(C)CCC(C)(C)OOC(C)(C)C
inactive: [1] | [5] | [6] | [7] | [8]
active: [4] 75.2 µM

CC(O)CCO (configuration not stated)
not listed: [2] | [9] | [10]
inactive: all other assays above

Nc1ccc(Oc2ccc(N)cc2)cc1
not listed: [2] | [9] | [10]
inactive: all other assays above

Cc1ccc(N)c(N)c1
active: [4] 8.84 µM | [8] 5.57 µM
not listed: [2] | [10]
inactive: all other assays above

C[N+](C)(C)CC1CO1 (configuration not stated)
not listed: [2] | [3] | [9]
inactive: all other assays above

CCC12COCN1COC2
not listed: [2] | [10]
inactive: all other assays above

O=C1CCCO1
not listed: [2] | [3] | [9]
inactive: all other assays above

CCCSC(=O)N(CCC)CCC
not listed: [2] | [9] | [10]
inactive: all other assays above

Clc1ccccc1Cl
inactive: [1] | [3] | [4] | [6] | [7] | [8]

COC(=O)Nc1nc2ccccc2[nH]1
active: [4] 21.4 µM | [7] 10.9 µM
inactive: [1] | [10] | [5] | [6] | [8]

CC(C)N(Cc1ccccc1)C(=O)C(C)(C)C
not listed: [2] | [10]
inactive: all other assays above

CCCCC(CC)COC(=O)c1ccc(C(=O)OCC(CC)CCCC)c(C(=O)OCC(CC)CCCC)c1 (configuration not stated)
not listed: [2] | [9] | [10]
inactive: all other assays above

CN(C)C(=O)Nc1ccc(Cl)cc1
not listed: [2] | [9] | [10]
inactive: all other assays above

Nc1ccc([N+](=O)[O-])cc1
not listed: [2] | [9] | [10]
inactive: all other assays above

O=C(Nc1ccccc1)c1ccccc1I
active: [4] 20.3 µM
inactive: [1] | [3] | [6] | [7] | [8]

CN(C)[C@@H]1C(=O)C(C(N)=O)=C(O)[C@@]2(O)C(=O)C3=C(O)c4c(O)cccc4[C@@](C)(O)[C@H]3C[C@@H]12
not listed: [2] | [9] | [10]
inactive: all other assays above

c1ccc(C2CO2)cc1 (configuration not stated)
not listed: [2] | [3] | [9]
inactive: all other assays above

O=[N+]([O-])C(Br)(CO)CO
active: [6] 27.1 µM | [7] 30.5 µM | [8] 31.1 µM
inactive: [1] | [3] | [4]

Nc1ccc(N=Nc2ccccc2)cc1
inactive: [1] | [5] | [6] | [7] | [8]
active: [4] 3.6 µM

C1=Cc2cccc3cccc1c23
not listed: [2] | [9] | [10]
inactive: all other assays above

O=C(O)C1C2CCC(O2)C1C(=O)O (configuration not stated)
active: [4] 34.7 µM | [10] 75.4 µM | [5] 100 µM | [8] 21 µM
inactive: [1] | [6] | [7]

Brc1ccc(Oc2ccccc2)cc1
active: [1] 158 µM | [4] 74 µM
not listed: [2] | [10]
inactive: all other assays above

CC(C)COC(=O)c1ccccc1C(=O)OCC(C)C
active: [4] 36 µM | [6] 12.4 µM | [8] 26.8 µM
inactive: [1] | [7] | [9]

O=C(Oc1ccc(Br)cc1)N1CCN2CCC1CC2
active: [3] 60.9 µM | [5] 64.9 µM
not listed: [2] | [10]
inactive: all other assays above

Clc1ccc(Cl)c(Cl)c1
not listed: [2] | [3]
inactive: all other assays above

[As]#[In]
not listed: [2] | [10]
inactive: all other assays above

Cc1ccc(N)cc1
not listed: [2] | [10]
inactive: all other assays above

Cc1ccc([N+](=O)[O-])cc1
not listed: [2] | [3] | [9]
inactive: all other assays above
